Screening data (PubChem)
Shown are actives, neighbours in structure and some others; about 12% of the full set was active somewhere.
L3MBTL1 block: qHTS Assay for the Inhibitors of L3MBTL1. AlphaScreen L3MBTL1–H3K9me1 peptide binding. hit rate 0.66% among 230,000. Potency, µM (titrated, usually from 57.1 µM), for inactives: at the highest dose activity, negative = inhibition, hits mostly inhibitors; also: % is scaled to controls: 0 for no effect and ±100 for the full control effect; nearly all actives have a fitted effect of over 60% in size
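AlphaScreen proximity signal between nickel-chelate acceptor and streptavidin donor beads (final 10 ug/mL) reports binding of 50 nM L3MBTL1 to 75 nM biotin-H3 K9me1 peptide; complex incubated with compounds 30 min at room temperature; cefsulodin titration as control.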
BAZ2B block: qHTS Assay for Inhibitors of BAZ2B | Bromodomain adjacent to zinc finger domain protein 2B (Homo sapiens), Q9UIF8 | AlphaScreen BAZ2B-H3K14Ac peptide displacement | Potency, µM (series often up to 114 µM), for inactives: top-dose activity change, negative = inhibition, most hits filed as inhibitors | hit rate 4.4% among 360,000 | AID 504333, 2011; also: % is scaled to controls: 0 for no effect and ±100 for the full control effect; nearly all actives have a fitted effect of over 60% in size
Target sequence (Q9UIF8 whole entry, looked up, the tested form may be a part): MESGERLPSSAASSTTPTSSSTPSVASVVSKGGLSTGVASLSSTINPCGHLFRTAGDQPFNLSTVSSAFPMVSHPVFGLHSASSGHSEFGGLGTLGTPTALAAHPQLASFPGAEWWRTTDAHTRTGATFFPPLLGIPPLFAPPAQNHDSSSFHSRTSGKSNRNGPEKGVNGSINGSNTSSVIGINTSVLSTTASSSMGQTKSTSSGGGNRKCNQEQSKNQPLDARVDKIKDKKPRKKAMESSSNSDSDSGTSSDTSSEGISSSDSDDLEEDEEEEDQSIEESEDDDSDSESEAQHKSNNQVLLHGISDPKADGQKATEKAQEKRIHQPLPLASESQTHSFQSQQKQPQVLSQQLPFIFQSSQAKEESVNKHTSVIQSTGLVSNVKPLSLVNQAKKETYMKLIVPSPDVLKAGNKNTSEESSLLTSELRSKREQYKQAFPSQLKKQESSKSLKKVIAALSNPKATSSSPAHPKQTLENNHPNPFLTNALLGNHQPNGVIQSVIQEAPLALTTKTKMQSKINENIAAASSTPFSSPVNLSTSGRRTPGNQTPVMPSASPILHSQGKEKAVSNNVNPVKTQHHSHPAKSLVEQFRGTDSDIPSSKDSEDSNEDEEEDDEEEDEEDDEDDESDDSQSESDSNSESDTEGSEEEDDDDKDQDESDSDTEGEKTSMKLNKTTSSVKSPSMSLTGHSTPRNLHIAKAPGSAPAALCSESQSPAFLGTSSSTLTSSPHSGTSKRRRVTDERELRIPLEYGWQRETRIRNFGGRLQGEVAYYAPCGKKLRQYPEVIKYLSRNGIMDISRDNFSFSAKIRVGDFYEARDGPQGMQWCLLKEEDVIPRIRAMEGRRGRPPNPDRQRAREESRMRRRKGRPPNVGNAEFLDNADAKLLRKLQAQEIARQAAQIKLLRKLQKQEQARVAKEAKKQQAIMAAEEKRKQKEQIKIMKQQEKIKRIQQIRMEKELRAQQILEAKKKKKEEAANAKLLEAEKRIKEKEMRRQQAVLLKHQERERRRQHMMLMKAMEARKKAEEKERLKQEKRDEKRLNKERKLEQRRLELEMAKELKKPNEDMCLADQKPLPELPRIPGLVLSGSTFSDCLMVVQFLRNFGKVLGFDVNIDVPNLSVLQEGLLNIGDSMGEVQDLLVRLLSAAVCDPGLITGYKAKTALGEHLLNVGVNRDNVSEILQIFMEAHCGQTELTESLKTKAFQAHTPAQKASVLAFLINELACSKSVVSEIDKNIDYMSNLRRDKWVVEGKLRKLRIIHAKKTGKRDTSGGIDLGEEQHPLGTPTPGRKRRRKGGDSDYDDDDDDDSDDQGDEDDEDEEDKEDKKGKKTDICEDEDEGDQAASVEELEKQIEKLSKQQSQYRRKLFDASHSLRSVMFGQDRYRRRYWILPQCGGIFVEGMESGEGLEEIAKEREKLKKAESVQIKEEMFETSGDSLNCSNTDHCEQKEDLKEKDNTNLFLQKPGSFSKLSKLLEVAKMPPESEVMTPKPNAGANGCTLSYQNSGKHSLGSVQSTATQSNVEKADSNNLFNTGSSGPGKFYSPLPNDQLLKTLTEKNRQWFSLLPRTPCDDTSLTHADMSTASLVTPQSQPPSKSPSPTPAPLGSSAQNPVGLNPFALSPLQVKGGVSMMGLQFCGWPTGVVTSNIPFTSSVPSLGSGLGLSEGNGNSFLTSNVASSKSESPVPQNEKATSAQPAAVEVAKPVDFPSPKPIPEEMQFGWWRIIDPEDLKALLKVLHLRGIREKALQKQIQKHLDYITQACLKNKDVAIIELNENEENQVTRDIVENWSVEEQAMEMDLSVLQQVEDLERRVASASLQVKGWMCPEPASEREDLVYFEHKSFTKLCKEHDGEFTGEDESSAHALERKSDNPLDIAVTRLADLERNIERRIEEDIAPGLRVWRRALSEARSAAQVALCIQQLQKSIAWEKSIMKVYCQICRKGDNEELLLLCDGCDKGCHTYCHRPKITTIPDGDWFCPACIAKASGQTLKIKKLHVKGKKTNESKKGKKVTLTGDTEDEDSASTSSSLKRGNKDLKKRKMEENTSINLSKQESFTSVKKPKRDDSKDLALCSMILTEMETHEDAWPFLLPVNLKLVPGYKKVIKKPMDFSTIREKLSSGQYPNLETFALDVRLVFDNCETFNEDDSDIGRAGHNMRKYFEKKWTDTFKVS
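Inhibition is scored as reduced AlphaScreen emission. The BAZ2B/b-H3(5-23)K14Ac complex (50 nM each) in PBS pH 7.4, 0.01% Tween-20 meets compound (up to 110 uM) for 30 min at RT before bead addition.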
HP1b binding inh: HTS for Inhibitors of HP1-beta Chromodomain Interactions with Methylated Histone Tails; AlphaScreen HP1-beta / biotin-H3K9me3 peptide binding; Potency, µM (top dose mostly 114 µM), for inactives: at the highest dose activity change, negative = inhibition, actives largely listed as inhibitors; hit rate 0.56% among 390,000; AID 540317, 2011; also: nearly all actives have a fitted effect of over 70% in size
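HP1-beta protein (50 nM final) preincubated 30 min at room temperature with biotinylated H3(1-18)K9me3 peptide (50 nM) in PBS pH 7.4, 0.01% Tween-20, then compound added for 30 min. AlphaScreen streptavidin donor/nickel chelate acceptor beads (10 ug/mL final), 30 min dark, luminescence read.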
JMJD2A Tudor: qHTS Assay for Inhibitors of JMJD2A-Tudor Domain; Lysine-specific demethylase 4A (Homo sapiens), O75164; AlphaScreen JMJD2A-Tudor / H3K4me3 peptide binding; Potency, µM (highest dose often 114 µM), inactives show top-dose activity change, negative = inhibition, hits mostly inhibitors; hit rate 4.4% among 390,000; also: % is scaled to controls: 0 for no effect and ±100 for the full control effect; nearly all actives have a fitted effect of over 50% in size
Sfp PPTase inh: qHTS Assay for Inhibitors of Bacillus subtilis Sfp phosphopantetheinyl transferase (PPTase) | hit rate 3.5% among 310,000 | Potency, µM, inactives show largest response in the series, negative = inhibition, usual class: inhibitors | 4'-phosphopantetheinyl transferase ffp (Bacillus subtilis), Q9F4F7 | Biochemical Sfp PPTase activity, qHTS;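 also: the enzyme is Sfp with the accession as filed and its product quenches rhodamine fluorescence; 0% = enzyme reaction without inhibitor and -100% = no enzyme wells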
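With Hepes-Na pH 7.6 buffer containing 10 mM MgCl2, Sfp (15 nM) modified BHQ-2-YbbR (12.5 uM) using rhodamine-CoA (5 uM). Two reads 30 minutes apart at 525/598 nm yielded each well's rate.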
G9a inh: qHTS Assay for Inhibitors of Histone Lysine Methyltransferase G9a; Histone-lysine N-methyltransferase EHMT2 (Homo sapiens), Q96KQ7; G9a H3K9 monomethylation, AlphaScreen, 2 h; Potency, µM (titrated, usually from 102 µM), inactives show at the highest dose activity, negative = inhibition, most hits filed as inhibitors; hit rate 8.8% among 350,000; also: % is scaled to controls: 0 for no effect and ±100 for the full control effect; nearly all actives have a fitted effect of over 75% in size
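AlphaScreen read-out: biotin-H3K9 peptide (500 nM) methylation by 20 nM enzyme with 20 uM SAM, 2 h at room temperature after 15 min compound preincubation; anti-monomethyl H3K9 antibody plus donor/acceptor beads, 10 min dark.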
Active calls of the source: *; [ ] = remark or other dose. Calls follow the shape of the dose curve; as a rule, active = well fitted curve in the direction sought with a large enough effect; inconclusive = small, poorly fitted or top-dose-only effect, or another doubt; inactive = no such curve, though single readings can be large; an effect the other way counts as inactive or inconclusive. Potency is read from the fitted curve at half-maximal effect.

For S=C(NCCCc1cnc[nH]1)NCCCN(Cc1ccc(Cl)cc1)c1ncc(Br)cn1 the results were HP1b binding inh inconclusive and JMJD2A Tudor 50µM*.
For COc1ccc(N2C(=O)CC(N3CCC(O)(c4cccc(C(F)(F)F)c4)CC3)C2=O)cc1 (stereo not given) the results were L3MBTL1 block 9%, BAZ2B block 0%, HP1b binding inh 69%, JMJD2A Tudor -16%, Sfp PPTase inh -1% and G9a inh 40µM*.
O=C(CSc1ccccn1)N/N=C/c1ccccc1[N+](=O)[O-] was read as L3MBTL1 block -6%, BAZ2B block -30%, HP1b binding inh 25%, JMJD2A Tudor 18%, Sfp PPTase inh 2% and G9a inh -38%[59 µM].
For N#Cc1c(N)oc(-c2ccc3c(c2)OCO3)c1-c1ccc2c(c1)OCO2 the results were BAZ2B block inconclusive, HP1b binding inh 2%, JMJD2A Tudor -32%, Sfp PPTase inh 4% and G9a inh 50µM*.
For Cc1cccc(NC(=O)CN2C(=O)N/C(=C\c3cccn3-c3cccc(C(=O)O)c3)C2=O)c1 the results were BAZ2B block 56µM*, HP1b binding inh -30%, JMJD2A Tudor -28%, Sfp PPTase inh 50µM* and G9a inh 35µM*.
`COc1ccc(CCNc2nc(-c3ccc(O)cc3)cs2)cc1OC` gave L3MBTL1 block -11%, BAZ2B block inconclusive, HP1b binding inh -7%, JMJD2A Tudor inconclusive, Sfp PPTase inh inconclusive and G9a inh 22µM*.
For COc1ccccc1OCCCOc1cccc(/C=C2\SC(=O)NC2=O)c1 the results were L3MBTL1 block 0%[2.29 µM], BAZ2B block 79µM*, HP1b binding inh -2%, JMJD2A Tudor 22µM*, Sfp PPTase inh inconclusive and G9a inh -1%[0.501 µM].
For COC(=O)c1cc(NC(=O)c2oc(=O)c3ccccc3c2-c2ccccc2)cc(C(=O)OC)c1 the results were HP1b binding inh 10%, JMJD2A Tudor -15% and G9a inh 4%[59 µM].
Screening Nc1c(C(=O)NCCc2ccccc2)sc2nc(N3CCOCC3)c3c(c12)CCCC3 returned L3MBTL1 block 19%, BAZ2B block -1%, HP1b binding inh 79%, JMJD2A Tudor -6%, Sfp PPTase inh 22µM* and G9a inh 16µM*.
CCCCC(CC(O)COCC(C)C)C(=O)NNC(=S)Nc1ccccc1 (stereo not given) was read as L3MBTL1 block 0%, BAZ2B block 0%, HP1b binding inh 27%, JMJD2A Tudor 1%, Sfp PPTase inh 7% and G9a inh 8.9µM*.
Screening COc1ccccc1NS(=O)(=O)c1cc2c(cc1Cl)NC(=O)CO2 returned BAZ2B block inconclusive, HP1b binding inh 6%, JMJD2A Tudor inconclusive and G9a inh inconclusive.
Screening Cc1noc(C)c1C(=O)N(C)CC(=O)Nc1ccc(F)c(F)c1F returned L3MBTL1 block 6%, BAZ2B block 14%, HP1b binding inh 26%, JMJD2A Tudor -4% and G9a inh -1%.
For COc1ccccc1OC(C)C(=O)Nc1ccccc1C(=O)NCc1cccnc1 (stereo not given) the results were BAZ2B block 4%, HP1b binding inh 3%, JMJD2A Tudor -4%, Sfp PPTase inh 2% and G9a inh inconclusive.
Screening CCn1ncc(C2=NOC(C(=O)NCc3ccccc3)C2)c1C (stereo not given) returned L3MBTL1 block 2%, BAZ2B block 1%, HP1b binding inh -8%, JMJD2A Tudor -1%, Sfp PPTase inh 79µM* and G9a inh 45µM*.
For O=C(Nc1ccc(S(=O)(=O)Nc2ncccn2)cc1)c1cc(=O)c2ccccc2o1 the results were BAZ2B block -3%, HP1b binding inh 31%, JMJD2A Tudor 3% and G9a inh 7%[59 µM].
Screening CC(=O)N1CCN(C(=S)c2ccc(-c3ccc(Cl)cc3)o2)CC1 returned L3MBTL1 block -14%, BAZ2B block -6%, HP1b binding inh -68%, JMJD2A Tudor inconclusive, Sfp PPTase inh 32µM* and G9a inh 4µM*.
For CC(=O)N1CCCc2cc(S(=O)(=O)NC(C(=O)NC(C)c3ccccc3)C(C)C)ccc21 (stereo not given) the results were L3MBTL1 block -7%, BAZ2B block 4%, HP1b binding inh 21%, JMJD2A Tudor 16%, Sfp PPTase inh 4% and G9a inh -23%.
Screening Cc1cccc(C)c1-n1c(C)cc(/C=N/NC(N)=S)c1C returned BAZ2B block 45µM*, HP1b binding inh -63%, JMJD2A Tudor 50µM*, Sfp PPTase inh inconclusive and G9a inh 50µM*.
CCOC(=O)c1c(C)c(-c2ccccc2)n(CC(=O)NCCc2cccc(C)c2)c1C was read as BAZ2B block -1%, HP1b binding inh 4%, JMJD2A Tudor -20% and G9a inh 4%[59 µM].
Screening Cc1ccc(NS(=O)(=O)c2ccc3c(c2)n(C)c(=O)n3C)cc1 returned BAZ2B block -23%, HP1b binding inh 31%, JMJD2A Tudor -7%, Sfp PPTase inh 9% and G9a inh -12%[2.33 µM].
Screening S=C(NN=C1C2CC3CC(C2)CC1C3)Nc1ccccc1 returned BAZ2B block inconclusive, HP1b binding inh inconclusive, JMJD2A Tudor 50µM*, Sfp PPTase inh inconclusive and G9a inh inconclusive.
For CN(C)Cc1c(C(=O)N/N=C/C2CC=CCC2)nnn1-c1nonc1N (stereo not given) the results were BAZ2B block -1%, HP1b binding inh 10%, JMJD2A Tudor 1%, Sfp PPTase inh 10% and G9a inh 18%.
Cc1ccc(OCCC(=O)N2CCN(c3ccc(O)cc3)CC2)cc1 was read as L3MBTL1 block -24%, BAZ2B block -35%, HP1b binding inh -26%, JMJD2A Tudor 14µM*, Sfp PPTase inh 56µM* and G9a inh 11µM*.
Screening COc1cccc(C2C(C(=O)c3ccc(C)o3)=C(O)C(=O)N2CCN2CCOCC2)c1 (stereo not given) returned BAZ2B block -14%, HP1b binding inh 67%, JMJD2A Tudor -35% and Sfp PPTase inh 2%.
Screening CC(C)(N)C(=O)N[C@@H](Cc1cnc[nH]1)C(=O)N[C@H](Cc1ccc2ccccc2c1)C(=O)N[C@H](Cc1ccccc1)C(=O)N[C@@H](CCCCN)C(N)=O returned Sfp PPTase inh 1%.
CC(CCc1ccco1)NC(=O)Cn1ncc2c1-c1ccccc1OC2 (stereo not given) was read as L3MBTL1 block -10%, BAZ2B block -34%, HP1b binding inh 8%, JMJD2A Tudor -29%, Sfp PPTase inh 50µM* and G9a inh inconclusive.
